# In PubChem BioAssay (NCATS):
# Results filed as inconclusive are left out. Where a call stands in place of a potency, no number is given. The source made the active and inactive calls. Unless noted, the call rests on the fitted dose curve; in most records, active means well fitted curve in the direction sought with a large enough effect; inconclusive means small, poorly fitted or top-dose-only effect, or another doubt; inactive means no such curve, though single readings can be large; an effect the other way counts as inactive or inconclusive.
# Key:
# [1] = biological target: Alpha-galactosidase (Coffea arabica) (UniProt Q42656); assay: Counterscreen for Glucocerebrosidase Inhibitors: qHTS Assay for Coffee Bean alpha-Galactosidase at pH 4.5 (AID 957); further: series mostly up to about 77 µM
# Chain of Alpha-galactosidase (Coffea arabica) (Q42656 whole entry, looked up): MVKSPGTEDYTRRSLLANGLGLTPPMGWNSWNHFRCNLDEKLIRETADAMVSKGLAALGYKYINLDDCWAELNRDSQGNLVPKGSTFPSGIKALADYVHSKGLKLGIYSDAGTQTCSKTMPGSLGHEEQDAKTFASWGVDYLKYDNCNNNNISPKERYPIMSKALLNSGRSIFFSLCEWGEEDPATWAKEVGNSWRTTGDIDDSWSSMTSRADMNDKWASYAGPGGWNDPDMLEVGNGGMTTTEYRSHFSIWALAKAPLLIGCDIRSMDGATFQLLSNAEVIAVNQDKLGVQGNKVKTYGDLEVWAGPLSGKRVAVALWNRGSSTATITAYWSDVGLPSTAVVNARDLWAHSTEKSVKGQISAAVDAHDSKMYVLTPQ
# Method in brief: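 Fluorogenic read-out: 4-methylumbelliferone at Ex 365/Em 440 nm after NaOH/glycine stop (pH 10). Enzyme 2 nM, 4-MU-alpha-galactoside 80 uM, citrate buffer pH 4.5, 20 min RT; normalized to no-enzyme and enzyme controls.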
# [2] = biological target: Alpha-galactosidase (Coffea arabica) (UniProt Q42656); assay: Counterscreen for Glucocerebrosidase Inhibitors: qHTS Assay for Coffee Bean alpha-Galactosidase at pH 5.9 (AID 998)
# Method in brief: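 Enzyme 2 nM + cpd (0.7 nM–77 uM titration) + 4-MU-alpha-Gal 80 uM, pH 5.9 citrate/Tween-20, RT 20 min, NaOH/glycine stop pH 10, fluor 365/440. Normalized to no-enzyme and full-activity controls; Hill-fit AC50.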
# [3] = Validation screen for inhibitors of Lassa infection (AID 463096; calls by dose curve; further: potency means the concentration at half of the fitted maximal effect)
# [4] = Inducers of the Endoplasmic Reticulum Stress Response (ERSR) in human glioma: Validation (AID 504836)
# Method in brief: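 Stably transfected U87-MG glioma cells carrying a GRP78-based luciferase sensor; 16 h compound incubation. Luminescence end-point read 10 min after Bright-Glo addition at room temperature.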
# [5] = qHTS for Inhibitors of the Functional Ribonucleoprotein Complex (vRNP) of Lassa (LASV) Arenavirus: LASV Primary Screen - GLuc reporter signal (AID 1347082; calls by dose curve; tested in HEK293 reporter line; further: series mostly up to about 57 µM; nearly all actives have a fitted effect of over 60% in size)
# [6] = qHTS for Inhibitors of the Functional Ribonucleoprotein Complex (vRNP) of Lassa (LASV) Arenavirus: Viability assay - alamar blue signal for LASV Primary Screen (AID 1347083; calls by dose curve; tested in HEK293 reporter line; further: series mostly up to about 57 µM; nearly all actives have a fitted effect of over 80% in size)
# [7] = qHTS for Inhibitors of the Functional Ribonucleoprotein Complex (vRNP) of Lymphocytic Choriomeningitis Arenaviruses (LCMV): Viability assay - alamar blue signal for LCMV Primary Screen (AID 1347085; calls by dose curve; tested in HEK293 reporter line; further: series mostly up to about 57 µM; nearly all actives have a fitted effect of over 80% in size)
# [8] = biological target: Nucleoprotein (Lymphocytic choriomeningitis virus (strain Armstrong)) (UniProt P09992); assay: qHTS for Inhibitors of the Functional Ribonucleoprotein Complex (vRNP) of Lymphocytic Choriomeningitis Arenaviruses (LCMV): LCMV Primary Screen - GLuc reporter signal (AID 1347086; calls by dose curve; further: series mostly up to about 57 µM; nearly all actives have a fitted effect of over 70% in size)
# Chain of Nucleoprotein (Lymphocytic choriomeningitis virus (strain Armstrong)) (P09992 whole entry, looked up): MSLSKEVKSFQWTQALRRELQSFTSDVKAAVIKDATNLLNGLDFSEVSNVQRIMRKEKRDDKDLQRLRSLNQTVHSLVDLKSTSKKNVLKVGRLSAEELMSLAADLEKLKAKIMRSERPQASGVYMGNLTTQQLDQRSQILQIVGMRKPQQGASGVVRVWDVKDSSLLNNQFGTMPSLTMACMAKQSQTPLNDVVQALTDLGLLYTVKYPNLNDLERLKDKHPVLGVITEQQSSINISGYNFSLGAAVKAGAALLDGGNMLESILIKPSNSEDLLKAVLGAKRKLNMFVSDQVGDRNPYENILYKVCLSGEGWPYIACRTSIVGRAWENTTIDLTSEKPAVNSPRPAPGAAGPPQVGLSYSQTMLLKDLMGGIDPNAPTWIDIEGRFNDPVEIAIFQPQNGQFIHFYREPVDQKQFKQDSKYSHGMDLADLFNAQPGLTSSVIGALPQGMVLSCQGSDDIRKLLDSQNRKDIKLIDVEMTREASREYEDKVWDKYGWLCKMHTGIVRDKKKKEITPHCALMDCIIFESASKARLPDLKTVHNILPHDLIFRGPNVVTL
Structure (SMILES),outcome [1],outcome [2],Potency [3],outcome [4],Potency [5],Potency [6],Potency [7],Potency [8]
COc1ccccc1N1CCN(CCCCNC(=O)c2ccc3ccccc3c2)CC1,inactive,inactive,11.2 µM (active),inactive,inactive,inactive,inactive,inactive
N[C@@H](Cc1c[nH]c2ccccc12)C(=O)O,inactive,inactive,inactive,inactive,inactive,inactive,inactive,inactive
Cn1c(=O)c2[nH]c(-c3ccccc3)nc2n(C)c1=O,inactive,inactive,inactive,inactive,inactive,inactive,inactive,inactive
Clc1ccc(N2CCN(Cc3c[nH]c4ncccc34)CC2)cc1,inactive,inactive,inactive,inactive,inactive,inactive,inactive,inactive
Cn1c(=O)c2[nH]c(-c3ccc(S(=O)(=O)O)cc3)nc2n(C)c1=O,inactive,inactive,inactive,inactive,inactive,inactive,inactive,inactive
O=C(O)C1=CCCN(CCON=C(c2ccccc2)c2ccccc2)C1,inactive,inactive,inactive,inactive,inactive,inactive,inactive,inactive
NCCSSCCN,inactive,inactive,inactive,inactive,inactive,inactive,inactive,inactive
O=C(O)c1cc(=O)cc(C(=O)O)[nH]1,inactive,inactive,inactive,inactive,inactive,inactive,inactive,inactive
O=C(O)c1cc2cc(Cc3cccnc3)ccc2o1,inactive,inactive,inactive,inactive,inactive,inactive,inactive,inactive
O=c1[nH]c2cc([N+](=O)[O-])c([N+](=O)[O-])cc2[nH]c1=O,inactive,inactive,inactive,inactive,inactive,inactive,inactive,inactive
Nc1ccc(-c2ccc3ccccc3n2)cc1,,inactive,inactive,inactive,inactive,inactive,inactive,inactive
N=C(N)c1ccc(N)cc1,,inactive,inactive,inactive,inactive,inactive,inactive,inactive
CC(=O)SCC[N+](C)(C)C,inactive,inactive,inactive,inactive,inactive,inactive,inactive,inactive
NCCCNCCCCNCCCN,,inactive,inactive,inactive,inactive,inactive,inactive,inactive
CCCCCCCCCCCCCCC[C@H](O)[C@H](N)CO,inactive,inactive,inactive,inactive,inactive,inactive,inactive,inactive
CC(C)NC[C@H](O)COc1ccc(CC(N)=O)cc1,inactive,inactive,inactive,inactive,inactive,inactive,inactive,inactive
NCCCCN,inactive,inactive,inactive,inactive,inactive,inactive,inactive,inactive
CC(C)NC[C@H](O)c1ccc(O)c(O)c1,inactive,inactive,inactive,inactive,inactive,inactive,inactive,inactive
O=c1[nH]ccc2c(O)cccc12,inactive,inactive,inactive,inactive,inactive,inactive,inactive,inactive
COc1ccccc1N1CCN(CCCNc2c(C)c(=O)n(C)c(=O)n2C)CC1,,inactive,inactive,inactive,inactive,inactive,inactive,inactive
C[N+](C)(CCCCCC[N+](C)(C)CCCN1C(=O)c2cccc3cccc(c23)C1=O)CCCN1C(=O)c2cccc3cccc(c23)C1=O,inactive,inactive,inactive,inactive,inactive,inactive,inactive,inactive
Cc1nc(N=Nc2ccc(C(=O)O)cc2)c(COP(=O)(O)O)c(C=O)c1O,,inactive,inactive,inactive,inactive,inactive,inactive,inactive
Oc1cc2c(cc1O)CN(C(=S)NCCc1ccc(Cl)cc1)CCC2,inactive,inactive,inactive,inactive,inactive,inactive,inactive,inactive
O=C(O)C1CCNCC1,inactive,inactive,inactive,inactive,inactive,inactive,inactive,inactive
Nc1ccc(-c2nc3ccc(-c4nc5ccc(N)cc5[nH]4)cc3[nH]2)cc1,inactive,inactive,inactive,inactive,inactive,inactive,inactive,inactive

Structure (SMILES),outcome [1],outcome [2],Potency [3],outcome [4],Potency [5],Potency [6],Potency [7],Potency [8]
CCSC(=N)N,inactive,inactive,inactive,inactive,inactive,inactive,inactive,inactive
O=c1onc2n1-c1cc(Br)ccc1OC2,inactive,inactive,inactive,inactive,inactive,inactive,inactive,inactive
CC(C)(CO)Cc1cc(C(C)(C)C)c(O)c(C(C)(C)C)c1,inactive,inactive,inactive,inactive,inactive,inactive,inactive,inactive
O=C(O)C1=CCCNC1,inactive,inactive,inactive,inactive,inactive,inactive,inactive,inactive
CCCCN1CCC(n2c(=O)[nH]c3ccccc32)CC1,inactive,inactive,inactive,inactive,inactive,inactive,inactive,inactive
C[C@H](NC(=O)/C(C#N)=C/c1ccc(O)c(O)c1)c1ccccc1,inactive,inactive,inactive,inactive,inactive,inactive,inactive,inactive
NCCNS(=O)(=O)c1cccc2c(Cl)cccc12,,inactive,inactive,inactive,inactive,inactive,inactive,inactive
CN1CCc2ccccc2Cc2[nH]c3ccccc3c2CC1,inactive,inactive,inactive,inactive,inactive,inactive,inactive,inactive
N#Cc1cc2nc(O)c(O)nc2cc1[N+](=O)[O-],,inactive,inactive,inactive,inactive,inactive,inactive,inactive
CNC(=O)c1cc2c(cn1)[nH]c1ccccc12,inactive,inactive,inactive,inactive,inactive,inactive,inactive,inactive
CNCCNS(=O)(=O)c1cccc2cnccc12,,inactive,inactive,inactive,inactive,inactive,inactive,inactive
O=c1ccc2c(OCCCCc3ccccc3)c3ccoc3cc2o1,inactive,inactive,inactive,inactive,inactive,inactive,inactive,inactive
Nc1ccc(N2C(=O)c3ccccc3C2=O)c(Cl)c1,inactive,inactive,inactive,inactive,inactive,inactive,inactive,inactive
COC(=O)c1c(C)[nH]c(C)c1C(=O)c1ccccc1Cc1ccccc1,,inactive,inactive,inactive,inactive,inactive,inactive,inactive
CCCn1c(=O)[nH]c(=O)c2[nH]cnc21,inactive,inactive,inactive,inactive,inactive,inactive,inactive,inactive
NC1(C(=O)O)CC1,inactive,inactive,inactive,inactive,inactive,inactive,inactive,inactive
COCc1nc2c([nH]1)c(=O)n(C)c(=O)n2CC(C)C,inactive,inactive,inactive,inactive,inactive,inactive,inactive,inactive
Cn1c(=O)c2[nH]c(C3CCCC3)nc2n(C)c1=O,,inactive,inactive,inactive,inactive,inactive,inactive,inactive
N=C(N)SCCN,,inactive,inactive,inactive,inactive,inactive,inactive,inactive
N#C/C(=C\c1c[nH]c2ccccc12)C(=O)c1ccc(O)c(O)c1,inactive,inactive,inactive,inactive,inactive,inactive,inactive,inactive
NC1(C(=O)O)CCCCC1,inactive,inactive,inactive,inactive,inactive,inactive,inactive,inactive
CCCOC(=O)c1c(-c2ccccc2)nc(CC)c(C(=O)SCC)c1CCC,inactive,inactive,inactive,inactive,inactive,inactive,inactive,inactive
C#CC(N)CCC(=O)O (stereo not given),,,,inactive,inactive,inactive,inactive,inactive
Nc1ncnc2c1nc(Sc1ccc(Cl)cc1)n2[C@H]1OC2COP(=O)(O)O[C@@H]2C1O (stereo not given in full),,,,inactive,inactive,inactive,inactive,inactive
